The record followed here is PubChem BioAssay (NCI).

The panel holds about 83,000 compounds, 20% with a hit somewhere; the sample as a whole holds those more often.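 Treatment: one concentration, 48 hours, 96-well format. Scoring: percent growth, with anything below 10 considered active.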 Unmarked numbers belong to inactive results. Calls of active or inactive are those of the source.

Some test systems named below: NCI-H23 lung; NCI-H226 lung; NCI-H322M lung; HOP-62 NSCLC; NCI-H460 lung; NCI-H522 lung; A549/ATCC NSCLC; 786-0 renal; COLO 205 colon; DU-145 prostate; MALME-3M melanoma; MDA-MB-231 breast; RXF 393 renal; SF-268 CNS; SF-295 CNS; SF-539 CNS; UACC-257 melanoma; M14 melanoma.
Holding throughout (assay): NCI-60 one-dose screen, 48 h (100 = growth as untreated, 0 = no growth, -100 = all killed)
Holding throughout (details): 10 µM unless noted

With `COc1cc(NC(=O)CSc2nc3ccc(Cl)cc3c(=O)n2-c2ccccc2)cc(OC)c1OC`, the growth in the experiment with NCI-H23 lung is 102%; in the experiment on NCI-H226 lung, 91.2%; in the experiment on NCI-H322M lung it was 99.8%; in the experiment with HOP-62 NSCLC, 85.5%; in the experiment with NCI-H460 lung, 98.2%; in the experiment on NCI-H522 lung it was 84.8%. In addition, the growth with A549/ATCC NSCLC was 89%; in the experiment with 786-0 renal, 92.1%; with COLO 205 colon, 116%; in the experiment with DU-145 prostate, 102%; in the experiment with MALME-3M melanoma it was 88%; with MDA-MB-231 breast, 77.8%. Moreover, the growth in the experiment with RXF 393 renal was 95%; with SF-268 CNS it was 90.9%; with SF-295 CNS it was 87.5%; with SF-539 CNS, 93.9%; in the experiment on UACC-257 melanoma, 102%; in the experiment with M14 melanoma, 94%.
For the compound `COc1cc(NC(=O)CSc2nc3ccc(Cl)cc3c(=O)n2Cc2ccccc2)cc(OC)c1OC`, the growth in the experiment on NCI-H23 lung is 76.8%; with NCI-H226 lung, 46.4%; in the experiment with NCI-H322M lung it was 82.3%; in the experiment with HOP-62 NSCLC, 91.3%; in the experiment with NCI-H460 lung it was 64.7%; in the experiment with NCI-H522 lung, 57.7%. For the same compound, the growth is 67.3% with A549/ATCC NSCLC; 58.5% in the experiment on 786-0 renal; 83.2% in the experiment on COLO 205 colon; 72% in the experiment on DU-145 prostate; 61.2% in the experiment on MALME-3M melanoma; 44.6% with MDA-MB-231 breast. Besides, the growth in the experiment with RXF 393 renal was 30.7%; in the experiment on SF-268 CNS, 59.3%; in the experiment on SF-295 CNS, 84.1%; in the experiment with SF-539 CNS it was -6.78% (active); with UACC-257 melanoma it was 70%; with M14 melanoma, 73.4%.
In the case of `Cc1ccsc1C(=O)CC(=O)C(F)(F)C(F)(F)C(F)(F)F`, the growth in the experiment on NCI-H23 lung is 104%; in the experiment on NCI-H226 lung, 93.1%; in the experiment on NCI-H322M lung, 104%; in the experiment on HOP-62 NSCLC, 99.4%; in the experiment with NCI-H460 lung, 114%; in the experiment with NCI-H522 lung, 112%. Further, the growth in the experiment on A549/ATCC NSCLC is 99.4%; in the experiment on 786-0 renal it was 106%; with COLO 205 colon, 112%; with DU-145 prostate, 112%; with MALME-3M melanoma, 105%; with MDA-MB-231 breast, 96.6%. Further, the growth is 108% in the experiment on RXF 393 renal; 107% with SF-268 CNS; 97.1% in the experiment on SF-295 CNS; 102% in the experiment on SF-539 CNS; 108% in the experiment with UACC-257 melanoma; 117% in the experiment with M14 melanoma.
Consider `CCN(CCC#N)c1ccccc1`, for which the growth with NCI-H23 lung was 106%; in the experiment with NCI-H226 lung it was 100%; in the experiment on NCI-H322M lung it was 106%; in the experiment with HOP-62 NSCLC, 101%; in the experiment with NCI-H460 lung, 107%; in the experiment with NCI-H522 lung, 109%. The growth with A549/ATCC NSCLC was 108%; in the experiment on 786-0 renal, 99.7%; with COLO 205 colon, 132%; in the experiment on DU-145 prostate it was 113%; in the experiment on MALME-3M melanoma, 100%; in the experiment on MDA-MB-231 breast, 89.9%. For the same compound, the growth in the experiment with RXF 393 renal is 122%; with SF-268 CNS it was 115%; with SF-295 CNS it was 102%; in the experiment on SF-539 CNS it was 96.5%; in the experiment on UACC-257 melanoma, 119%; with M14 melanoma, 109%.
Take `COc1ccc(C2NC(=O)c3cc4c(cc3N2)OCO4)cc1` (configuration not stated): the growth is 8.1% (active) in the experiment with NCI-H23 lung; 5.1% (active) in the experiment on NCI-H226 lung; 50.4% in the experiment with NCI-H322M lung; 27.8% in the experiment on HOP-62 NSCLC; 5.06% (active) in the experiment on NCI-H460 lung; -48.7% (active) in the experiment on NCI-H522 lung. Moreover, the growth in the experiment with A549/ATCC NSCLC is 18.9%; in the experiment with 786-0 renal, 37.1%; in the experiment with COLO 205 colon, -22.1% (active); with DU-145 prostate it was 7.04% (active); with MALME-3M melanoma, 58.7%; with MDA-MB-231 breast, 31.3%. The growth in the experiment with RXF 393 renal is -2.15% (active); in the experiment on SF-268 CNS, 39.6%; in the experiment with SF-295 CNS, -14% (active); with SF-539 CNS, 8.24% (active); in the experiment with UACC-257 melanoma, 65.8%; with M14 melanoma, -7.7% (active).
Take `CCCCCCCCCCCCNC(=O)N[C@H](C(=O)N[C@H]1/C=C/OCCNC(=O)/C=C/[C@H](C(C)C)NC1=O)C(C)C`: the growth in the experiment with NCI-H23 lung is 60.4%; with NCI-H226 lung it was -3.01% (active); in the experiment on NCI-H322M lung, 97.1%; in the experiment on HOP-62 NSCLC, 76.7%; in the experiment with NCI-H460 lung, 82.6%; in the experiment on NCI-H522 lung, 47.6%. The growth is 94.7% with A549/ATCC NSCLC; 99.8% in the experiment on 786-0 renal; 103% in the experiment on COLO 205 colon; 66.9% in the experiment with DU-145 prostate; 71% in the experiment on MALME-3M melanoma; 81.2% in the experiment on MDA-MB-231 breast. In addition, the growth with RXF 393 renal was 83.6%; with SF-268 CNS, 46.2%; in the experiment on SF-295 CNS, 95.2%; in the experiment on SF-539 CNS, 54.6%; in the experiment on UACC-257 melanoma, 93.1%; with M14 melanoma it was 87.2%.
On to `COc1ccc(-c2cnnn2-c2nonc2-n2cccc2)cc1`, for which the growth is 3.55% (active) in the experiment with NCI-H23 lung; 23.6% in the experiment with NCI-H226 lung; 49.6% in the experiment with NCI-H322M lung; 27.2% in the experiment on HOP-62 NSCLC; 7.52% (active) in the experiment with NCI-H460 lung; -4.72% (active) in the experiment with NCI-H522 lung. The growth is 26% in the experiment with A549/ATCC NSCLC; 36.6% in the experiment with 786-0 renal; -43.1% (active) with COLO 205 colon; 9.22% (active) with DU-145 prostate; 47.8% with MALME-3M melanoma; 33.5% in the experiment on MDA-MB-231 breast. The growth in the experiment on RXF 393 renal was -18.3% (active); in the experiment with SF-268 CNS it was 35.1%; with SF-295 CNS, -17.2% (active); in the experiment on SF-539 CNS, -13.9% (active); in the experiment with UACC-257 melanoma, 65.6%; in the experiment with M14 melanoma, -2.06% (active).
Regarding `CSc1ccc(/C=C2\C=C(CC(=O)NCc3ccc(C(=O)c4ccccc4)cc3)c3cc(F)ccc32)cc1`, the growth is -23.2% (active) in the experiment with NCI-H23 lung; -40.8% (active) with NCI-H226 lung; 39.4% in the experiment on NCI-H322M lung; -7.82% (active) in the experiment on HOP-62 NSCLC; -43.7% (active) in the experiment on NCI-H460 lung; -38.5% (active) in the experiment on NCI-H522 lung. In addition, the growth in the experiment on A549/ATCC NSCLC was -0.932% (active); with 786-0 renal, -25.7% (active); in the experiment with COLO 205 colon, -75.6% (active); in the experiment on DU-145 prostate it was -34.3% (active); with MALME-3M melanoma it was 49.3%; in the experiment with MDA-MB-231 breast, -7.54% (active). The growth with RXF 393 renal is -34.1% (active); in the experiment with SF-268 CNS it was 1.28% (active); in the experiment with SF-295 CNS it was -20.2% (active); in the experiment on SF-539 CNS, -36.2% (active); in the experiment on UACC-257 melanoma, 55.2%; with M14 melanoma, -33.2% (active).
As to `CCNC(=O)c1ccc2c(c1)nc(-c1ccc(Cl)cc1)n2-c1cc(C(C)(C)C)[nH]n1`, the growth in the experiment with NCI-H23 lung is 60%; in the experiment on NCI-H226 lung it was 46.9%; in the experiment on NCI-H322M lung it was 70.9%; in the experiment with HOP-62 NSCLC, 47.3%; in the experiment with NCI-H460 lung, 36.7%; in the experiment with NCI-H522 lung, 32.3%. For the same compound, the growth in the experiment with A549/ATCC NSCLC is 48.6%; in the experiment with 786-0 renal, 27.7%; in the experiment with COLO 205 colon, 51.8%; in the experiment with DU-145 prostate, 71.4%; in the experiment with MALME-3M melanoma, 34.9%; with MDA-MB-231 breast it was 64.3%. The growth is 36.2% in the experiment on RXF 393 renal; 51.6% with SF-268 CNS; 16.4% in the experiment on SF-295 CNS; 32.6% in the experiment on SF-539 CNS; 79.1% with UACC-257 melanoma; 18.1% in the experiment on M14 melanoma.
